Source: PubChem BioAssay
In the library only some 8.8% were active in any assay of this set; here they are far more common.
ALDH1A1 inh – blocks purified human ALDH1A1 activity; Purified ALDH1A1, NADH fluorescence, propionaldehyde substrate; Potency, µM (series often up to 75.3 µM), usual class: inhibitors; actives 7.3% (n = 220,000); AID 1030; active means well fitted inhibition curve with a large enough effect, not every such curve was filed as active; inconclusive means small, poorly fitted or top-dose-only effect, or another doubt; inactive means no such curve, though single readings can be large or run the other way
Target sequence (P00352 whole entry, looked up): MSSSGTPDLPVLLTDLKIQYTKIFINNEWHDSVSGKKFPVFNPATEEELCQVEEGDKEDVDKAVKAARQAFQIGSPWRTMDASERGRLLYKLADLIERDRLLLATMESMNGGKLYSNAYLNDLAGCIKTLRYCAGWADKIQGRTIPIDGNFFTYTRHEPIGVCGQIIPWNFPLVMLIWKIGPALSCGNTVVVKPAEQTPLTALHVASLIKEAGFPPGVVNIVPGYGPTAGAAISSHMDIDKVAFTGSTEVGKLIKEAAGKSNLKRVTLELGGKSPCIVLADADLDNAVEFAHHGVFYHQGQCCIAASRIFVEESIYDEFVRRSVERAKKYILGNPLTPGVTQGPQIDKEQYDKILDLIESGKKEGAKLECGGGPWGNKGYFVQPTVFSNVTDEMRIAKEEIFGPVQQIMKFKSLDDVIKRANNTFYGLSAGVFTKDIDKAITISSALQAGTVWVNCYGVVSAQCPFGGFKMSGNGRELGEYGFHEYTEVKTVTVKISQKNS
HTT ATP protect – cytoprotection in Huntington HTT-Q103 PC12 cell model; PC12 HTT-Q103 induced, cytoprotection, ATP luminescence, 40 h; Potency, µM (series often up to 56.4 µM), most hits filed as activators; actives 0.14% (n = 230,000); AID 1471; further: nearly all actives have a fitted effect of over 45% in size
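Readout: ATPlite luminescence (ATP level). Model: stable PC12, inducible Htt exon1 Q103-GFP. Inducer: tebufenozide, 100 nM final. Compounds: dose series. No G418 in medium.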
HttQ103 aggreg – mutant huntingtin aggregation inhibition; PC12 HttQ103-GFP aggregates, Acumen cytometry, 40 h; actives 1.1% (n = 220,000); Potency, µM (series often up to 46.1 µM), usual class: inhibitors; AID 1688; further: nearly all actives have a fitted effect of over 60% in size
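Multiplexed with ATP-based cell death, this channel scores GFP aggregates in PC12 cells expressing inducible HTTex1-Q103-GFP. Induction used 100 nM tebufenozide; compounds were tested in concentration series.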
LMNA splice mod – LMNA splicing modulation. HeLa LMNA splicing GFP/RFP minigene ratio, 48 h. actives 0.01% (n = 200,000). Potency, µM (doses to about 46.1 µM), most hits filed as inhibitors. AID 1487; active means well fitted inhibition curve with a large enough effect in the signal ratio, with a control signal flat, not every such curve was filed as active; inconclusive means small, poorly fitted or top-dose-only effect, or effect the other way, or a change in a side signal; the % refers to the signal ratio
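S3 HeLa stable clones carrying a lamin A-EGFP splicing minigene plus DsRed2 were seeded at 600 cells/well in Opti-MEM with 2% FBS, pin-dosed and incubated 48 h at 37°C. Acumen cytometry (488 nm) gave the GFP/RFP total-intensity ratio.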
HPGD inh – HPGD (human) dehydrogenase inhibition | P15428 | purified HPGD, NADH fluorescence kinetic, PGE2 substrate | Potency, µM, hits mostly inhibitors | actives 4.3% (n = 150,000); active means well fitted inhibition curve with a large enough effect, not every such curve was filed as active; inconclusive means small, poorly fitted or top-dose-only effect, or another doubt; inactive means no such curve, though single readings can be large or run the other way
Target sequence (P15428 whole entry, looked up): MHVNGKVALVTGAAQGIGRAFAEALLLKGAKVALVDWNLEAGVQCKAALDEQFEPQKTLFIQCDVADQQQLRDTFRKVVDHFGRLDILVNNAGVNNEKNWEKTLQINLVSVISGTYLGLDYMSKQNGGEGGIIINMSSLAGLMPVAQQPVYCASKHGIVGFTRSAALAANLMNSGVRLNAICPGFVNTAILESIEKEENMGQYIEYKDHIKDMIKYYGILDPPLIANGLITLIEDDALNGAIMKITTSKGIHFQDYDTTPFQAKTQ
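NADH formation kinetics: reaction with 30 uM PGE2 and 1 mM NAD+ (final), 20 nM enzyme, Tris-HCl pH 8 with Tween 20, after 15 min compound preincubation at room temperature. Fluorescence change, last versus first of five reads.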
A number is an active result; - = inactive; ? = inconclusive; . = no result shown; [ ] = dose if it differs, or a comment. Unless noted, the call rests on the fitted dose curve; in most records, active means well fitted curve in the direction sought with a large enough effect; inconclusive means small, poorly fitted or top-dose-only effect, or another doubt; inactive means no such curve, though single readings can be large; an effect the other way counts as inactive or inconclusive.

SMILES | ALDH1A1 inh | HTT ATP protect | HttQ103 aggreg | LMNA splice mod | HPGD inh
COc1ccccc1/C=C/C=N/n1c(-c2ccncc2)n[nH]c1=S | - | -[0.074 µM] | - | ? | 14µM
COc1cc(OC)cc(C(=O)NCC(=O)OC2CCOC2=O)c1 (stereo not given) | - | -[10 µM] | - | - | -
O=C(NCc1ccc(Cl)cc1)c1ccc(Cl)cc1[N+](=O)[O-] | - | - | - | - | 16µM
COCCn1c(C)cc(O)c(C(c2ccccc2)N2CCN(CCO)CC2)c1=O (stereo not given) | . | . | . | - | .
CC(C)Oc1ccc(C(=O)CCN2CCCCC2)cc1 | 0.071µM | -[1.9 µM] | ? | - | -
CC(C)(CO)N=C1NS(=O)(=O)c2cc([N+](=O)[O-])ccc21 | - | . | 10µM | - | -
COc1ccc(OC)c(-c2ccccc2/C=N/NS(=O)(=O)c2ccc(C)cc2)c1 | -[13.5 µM] | -[10 µM] | . | . | .
CCC1(C)CC2(CCCN(CCC(=O)c3ccccc3)C2)CCO1 (stereo not given) | 0.71µM | - | - | -[9.22 µM] | .
Nc1ccc(Sc2ccccc2CC(=O)O)cc1 | - | - | - | - | ?
COC(=O)c1ccc(N=NNc2ccccc2)cc1 | ? | -[10 µM] | - | - | 25.1µM
N#CC1=C(N)SC(N)=C(C#N)C1c1cccc(O)c1 | 25µM | - | - | - | ?
COc1ccccc1N1CCN(Cc2ccc(OC)c(OC)c2OC)CC1 | - | - | - | - | -
COc1cc(/C=C/C(=O)N2CCCc3ccccc32)cc(OC)c1OC | 14.1µM | -[10 µM] | - | ? | -
COc1ccccc1-c1cc(C(F)(F)F)nc(S(=O)(=O)CCCC(=O)N2CCOCC2)n1 | - | - | -[9.22 µM] | ? | 14µM
Cc1ccc2nc(SCC(=O)NCc3ccco3)c(C)cc2c1 | 15.8µM | -[10 µM] | -[9.22 µM] | - | .
COc1cccc(CC2(CO)CCCN(Cc3ccc(C)s3)C2)c1 (stereo not given) | - | -[10 µM] | -[9.22 µM] | . | .
CCSc1nnc(NC(=O)C(C)Sc2nc3ccccc3[nH]2)s1 (stereo not given) | - | -[10 µM] | - | - | -
COc1ccc(C2C(=O)N(C3CCCCCC3)CC(=O)N2Cc2ccccc2)cc1OC (stereo not given) | - | - | - | - | -
Cc1nn(C)c(N)c1-c1ccccc1 | - | - | - | . | .
COc1ccc(-c2coc3cc(OC)cc(O)c3c2=O)cc1 | - | - | - | ? | -
COc1ccc(Cl)cc1NS(=O)(=O)c1ccc(OC)c(OC)c1 | 13µM | -[10 µM] | - | - | -
COc1ccc([C@@H]2CC(=O)c3c(O)cc(O[C@@H]4O[C@@H](CO[C@@H]5O[C@@H](C)[C@@H](O)[C@@H](O)[C@H]5O)[C@@H](O)[C@@H](O)[C@H]4O)cc3O2)cc1O | . | - | . | . | .
Oc1ccc(C2C(c3ccccc3)=NN=C(c3ccc(Cl)cc3)N2O)c(O)c1 (stereo not given) | 11µM | . | - | - | -
O=C(CSc1nnc2c3ccccc3c3ccccc3c2n1)Nc1ccccc1F | 8.91µM | - | - | - | -
COc1ccccc1/C=C/C=N/n1c(-c2ccccn2)n[nH]c1=S | . | -[10 µM] | -[9.22 µM] | . | .
SMILES | ALDH1A1 inh | HTT ATP protect | HttQ103 aggreg | LMNA splice mod | HPGD inh
CC(C)=CCc1c2c(c3occ(-c4ccc(O)c(O)c4)c(=O)c3c1O)C=CC(C)(C)O2 | -[13.5 µM] | -[10 µM] | . | . | -
COc1ccc(-n2nnc3c(SCC(=O)NCc4ccco4)ncnc32)cc1 | ? | - | ? | ? | 28.2µM
O=Cc1ccc(-n2cccn2)cc1 | ? | - | - | . | .
C=CCC(O)CC1C2C(CC(O)CC=C)C3C1C3C2OC(C)(C)C (stereo not given) | -[13.5 µM] | -[10 µM] | . | . | .
Cc1ccc(CNC(=O)c2cc3c(C)nc4ccccc4c3o2)cc1 | - | -[10 µM] | 11µM | ? | -
COc1ccc(-c2c[n+](CC(=O)OC3CC(C)CCC3C(C)C)c3n2CCC3)cc1 (stereo not given) | - | -[10 µM] | 10µM | ? | .
CCOC(=O)/C(C#N)=C/c1cc(C)n(-c2ccccc2)c1C | 11µM | - | -[9.22 µM] | - | -
CCC(OC(=O)c1nsc(Cl)c1Cl)C(=O)NCc1ccco1 (stereo not given) | ? | - | - | - | 10µM
NC(=O)C[C@@H](N)c1nn[nH]n1 | -[13.5 µM] | -[10 µM] | . | . | -
COCCN(C(=O)CSc1nnc(-c2ccccc2C)n1C)c1c(N)n(Cc2ccccc2)c(=O)[nH]c1=O | - | - | - | . | .
O=C(Cn1ncc(Cl)c(Cl)c1=O)N1CCOCC1 | - | -[10 µM] | ? | ? | .
O=C1CSC2(C(=O)N(Cc3c(F)cccc3Cl)c3ccccc32)N1c1ccc(F)c(F)c1 (stereo not given) | . | . | . | - | .
Cc1nn(-c2ccc(N3CCCCC3)nn2)c(C)c1CCC(=O)Nc1ccc(F)cc1F | . | . | . | - | .
COc1ccccc1/C=C1\NC(=S)N(CC2CCCO2)C1=O (stereo not given) | 0.5µM | - | - | - | 28µM
CC(C)(C)Nc1oc(-c2ccccc2)nc1-c1cccc2ccccc12 | ? | - | . | . | -
CC(C)Oc1ccc(CNC(=O)c2cnc3sc(N4CCCC4)nn3c2=O)cc1 | . | . | . | - | .
O=C(COC(=O)CN1C(=O)C2CCCCC2C1=O)NC1CCS(=O)(=O)C1 (stereo not given) | - | -[10 µM] | - | - | -
COC(=O)Nc1ccc(OC)c(OC)c1 | - | - | - | - | -
Cc1cc(C(=O)NCCc2ccc(Cl)cc2)c2c(C)nn(-c3cccc(F)c3)c2n1 | . | . | . | - | .
Cc1ccc(S(=O)(=O)CCSC(=N)N)cc1 | 0.112µM | . | . | ? | .
O=C(NCCc1ccccn1)c1cccc(S(=O)(=O)N2CCc3ccccc32)c1 | 20µM | - | - | . | .
CC(C)CCNC(=O)c1ccc2c(SCC(=O)O)c3c(nc2c1)CCCC3 | ? | . | - | - | 28µM
C/C(=N\Nc1ncc(Cl)cc1Cl)c1ccc(N2CCOCC2)cc1 | - | - | - | - | .
CC(C)C[C@@H](CC(=O)N[C@@H](CCC(=O)O)CC(=O)O)NC(=O)[C@@H]1CCCC[C@H]1NC(=O)C[C@@H](NC(=O)C[C@H](Cc1ccccc1)NC(=O)[C@@H]1CNCC[C@H]1N)C(C)C | - | -[1.9 µM] | . | . | -
CCOC(=O)CSc1nc2sc(C)c(C)c2c(=O)[nH]1 | - | - | - | - | 3.5µM
SMILES | ALDH1A1 inh | HTT ATP protect | HttQ103 aggreg | LMNA splice mod | HPGD inh
O=C(NCCc1ccc(F)cc1)C(=O)NCC(c1ccc2c(c1)OCO2)N1CCOCC1 (stereo not given) | . | . | . | - | .
O=C(NC(=S)NNC(=O)[C@H]1C[C@@H]1c1ccccc1)c1cccc(F)c1 | 22µM | -[10 µM] | -[9.22 µM] | . | .
COCCNc1nnc(SCC(=O)Nc2sc3c(c2C(=O)c2ccccc2)CCCC3)s1 | 28.2µM | -[10 µM] | - | ? | -
O=C(Nc1nnc(-c2ccc(F)cc2)o1)c1cccc([N+](=O)[O-])c1 | - | - | 5.6µM | ? | .
O=S(=O)(c1ccc(Cl)s1)N1CCN(C/C=C/c2ccccc2)CC1 | ? | -[10 µM] | 35µM | - | -
O=C(COc1ccccc1)N1CCN(C(=O)c2cccc(F)c2)CC1 | - | -[1.9 µM] | - | - | -
CCCc1cnc2c(c1SCC(=O)N(C)c1ccccc1)c(=O)n(C)c(=O)n2C | . | . | . | - | .
O=C(/C(=N\Nc1ccccc1)Sc1nnnn1-c1ccccc1)c1ccccc1 | 1.41µM | -[10 µM] | - | - | -
COc1ccccc1NC(=O)C1CCCN(c2ncnc3onc(-c4ccc(F)cc4)c23)C1 (stereo not given) | . | . | . | - | .
O=C(CNC(=O)c1ccccc1F)N/N=C/c1cc(Br)ccc1OC(=O)/C=C/c1ccco1 | ? | . | 10µM | ? | -
COc1cc(NC(=O)Cn2c(=O)nc(-c3ccccc3F)c3cc(Cl)ccc32)cc(OC)c1 | . | . | . | - | .
Cc1cccc2sc(NC(=O)C3c4ccccc4Oc4ccccc43)nc12 | - | - | ? | ? | -
COc1ccc(C(=O)NCc2nnc(SCC(=O)NCc3ccc(F)cc3)o2)cc1 | ? | - | - | - | -
Cc1ccc(-n2cc(CN3CCN(Cc4nccn4C)CC3)c(-c3ccc(F)cc3)n2)cc1 | 25µM | -[10 µM] | -[9.22 µM] | . | .
Cc1[nH]c2ccccc2c1NC(=O)CN1CCN(C(=O)c2ccco2)CC1 | 6.3µM | -[10 µM] | -[9.22 µM] | . | .
